Composite z-score and z-score data for six molecules are collected here from PubChem BioAssay.

Activity calls are given as the source filed them.

Test [1] concerns Plasmodium falciparum Sir2 (PF13_0152, Sir2A). In words: Plasmodium falciparum Sir2A binding compounds – biochemical, small-molecule microarray, 635 nm fluorescence, primary screen (AID 1098).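 Note: score merges spot fluorescence intensity with its signal-to-noise ratio.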 The settings on record: fluorescence 635 nm, higher = more signal.
Test [2] in a line: probe aDKK1 binding to arrayed compounds – biochemical, biotinylated probe, 635/667 nm fluorescence, primary screen (AID 1099).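 Note: score merges 667nm spot fluorescence with signal to noise across triplicate slides.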 The settings on record: small-molecule microarray, higher = more signal.
Test [3] is described as follows: probe aCHRDL2 binding to arrayed compounds – biochemical, biotinylated probe, 635/667 nm fluorescence, primary screen (AID 1100). As to conditions: small-molecule microarray, higher = more signal.
Test [4] in a line: change in splice reporter luminescence, either direction, cell-based, HEK293, spliceosome inhibition project, primary screen (AID 1101).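 Note: HEK293 cells carrying a splicing-competent luciferase reporter gene; test concentration not given here.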 The settings on record: HEK293 splicing luciferase reporter, 24 h, higher = more signal, called active from +8 up or from −8 down.
For test [5], the target named is Fibroblast growth factor 10 (Homo sapiens) (UniProt O15520). In words: compounds binding fibroblast growth factor 10 – biochemical, small-molecule microarray, 635 nm fluorescence, primary screen (AID 1102). As to conditions: FGF10 binding, fluorescence 635 nm, higher = more signal.
Fibroblast growth factor 10 (Homo sapiens), sequence (O15520 whole entry, looked up): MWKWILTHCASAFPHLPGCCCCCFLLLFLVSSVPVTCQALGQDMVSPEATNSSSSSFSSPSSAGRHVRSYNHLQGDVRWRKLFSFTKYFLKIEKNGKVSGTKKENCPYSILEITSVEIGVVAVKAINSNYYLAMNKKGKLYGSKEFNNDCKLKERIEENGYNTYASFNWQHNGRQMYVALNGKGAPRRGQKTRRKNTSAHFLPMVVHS
The subject of test [6] is glycogen synthase kinase-3 (GSK3A per assay name; protocol says GSK3B). In words: compounds binding glycogen synthase kinase-3 – biochemical, small-molecule microarray, 635 nm fluorescence, GSK3A, primary screen (AID 1103). Note: the record names both GSK3A and GSK3B. As to conditions: fluorescence 635 nm, higher = more signal.
The target in test [7] is Epidermal growth factor receptor (Homo sapiens) (UniProt P00533). The test can be described thus: compounds binding epidermal growth factor receptor – biochemical, small-molecule microarray, 635 nm fluorescence, primary screen (AID 1104).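 Note: score merges 667 nm emission intensity with spot signal to noise over triplicate slides.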 As to conditions: EGFR binding, higher = more signal.
Epidermal growth factor receptor (Homo sapiens), sequence (P00533 whole entry, looked up): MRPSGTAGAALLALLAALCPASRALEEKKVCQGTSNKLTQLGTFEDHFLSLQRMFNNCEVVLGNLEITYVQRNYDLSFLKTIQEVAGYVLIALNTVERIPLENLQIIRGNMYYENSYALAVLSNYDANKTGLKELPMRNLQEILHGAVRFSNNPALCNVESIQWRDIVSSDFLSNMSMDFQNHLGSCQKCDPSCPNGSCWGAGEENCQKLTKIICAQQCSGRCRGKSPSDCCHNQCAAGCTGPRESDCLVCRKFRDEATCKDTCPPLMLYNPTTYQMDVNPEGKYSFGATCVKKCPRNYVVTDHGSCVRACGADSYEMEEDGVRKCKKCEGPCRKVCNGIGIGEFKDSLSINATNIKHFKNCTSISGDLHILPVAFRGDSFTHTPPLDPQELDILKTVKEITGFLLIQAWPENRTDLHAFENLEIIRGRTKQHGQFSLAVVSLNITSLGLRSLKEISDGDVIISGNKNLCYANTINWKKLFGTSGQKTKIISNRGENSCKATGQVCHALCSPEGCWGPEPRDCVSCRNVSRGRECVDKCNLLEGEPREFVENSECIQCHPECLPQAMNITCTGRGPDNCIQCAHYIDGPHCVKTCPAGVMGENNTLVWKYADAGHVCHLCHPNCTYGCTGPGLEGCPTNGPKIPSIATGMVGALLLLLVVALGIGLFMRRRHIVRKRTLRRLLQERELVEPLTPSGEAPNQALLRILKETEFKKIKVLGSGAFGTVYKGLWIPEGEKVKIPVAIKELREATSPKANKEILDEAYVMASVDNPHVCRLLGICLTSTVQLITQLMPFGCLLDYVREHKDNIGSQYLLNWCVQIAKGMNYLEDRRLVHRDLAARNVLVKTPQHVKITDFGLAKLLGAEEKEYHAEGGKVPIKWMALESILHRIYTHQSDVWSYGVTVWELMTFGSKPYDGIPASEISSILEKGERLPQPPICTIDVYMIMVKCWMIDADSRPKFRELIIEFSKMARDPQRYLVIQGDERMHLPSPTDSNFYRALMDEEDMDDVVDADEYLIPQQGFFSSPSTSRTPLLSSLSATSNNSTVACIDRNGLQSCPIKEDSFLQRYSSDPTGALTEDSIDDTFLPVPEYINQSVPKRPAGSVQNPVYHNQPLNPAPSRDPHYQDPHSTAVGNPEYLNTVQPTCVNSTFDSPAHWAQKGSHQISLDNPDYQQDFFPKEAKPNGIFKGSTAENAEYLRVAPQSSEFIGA
Test [8] concerns the target Follistatin-related protein 3 (Homo sapiens) (UniProt O95633). In words: compounds binding follistatin-related protein 3 – biochemical, small-molecule microarray, 635 nm fluorescence, primary screen (AID 1105).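 Note: score merges emission near 667 nm and signal to noise per printed spot across three slides.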 As to conditions: FSTL3 binding, higher = more signal.
Test [9] addresses Dickkopf-related protein 1 (Homo sapiens) (UniProt O94907). The test can be described thus: small molecules binding DKK1 protein – biochemical, small-molecule microarray, 635 nm fluorescence scan, primary screen (AID 1106).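 Note: score merges emission near 667 nm with signal to noise over three replicate slides.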 As to conditions: higher = more signal.
Test [10] concerns Inhibin beta A chain (activin A). In words: small molecules binding activin A – biochemical, small-molecule microarray, 635 nm fluorescence scan, primary screen (AID 1107).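 Note: mouse activin A protein probed at 4.33 µg/mL on printed slides; score merges bound-protein fluorescence near 667 nm with spot signal-to-noise.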 As to conditions: INHBA, higher = more signal.
The test system of test [11] is Human papillomavirus type 1a protein E7 (residues 44-93). In words: small molecules binding HPV E7 44-93 – biochemical, small-molecule microarray, residues 44-93, 635 nm fluorescence, primary screen (AID 1108).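 Note: E7 fragment applied at 1 µg/mL in TBST for 1 h at 4 C; score combines spot fluorescence with its signal to noise ratio.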 The settings on record: fluorescence 635 nm, higher = more signal.
A short description of test [12]: hepatitis C replication reporter changes, two-sided – Huh7 cells, luciferase reporter, HCV replication inhibitor project, primary screen (AID 1109).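 Note: huh7 hepatoma cells harbouring a luciferase neomycin HCV replicon reporter; luciferase luminescence as measure of HCV replicon replication; test concentration not given here.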 The settings on record: Huh7 HCV replicon luciferase reporter, 48 h; higher = more signal.
For test [13], the target named is Left-right determination factor 2 (Homo sapiens) (UniProt O00292). The test can be described thus: small molecules binding LEFTY2 protein – biochemical, small-molecule microarray, 635 nm fluorescence scan, primary screen (AID 1110). As to conditions: higher = more signal.
Left-right determination factor 2 (Homo sapiens), sequence (O00292 whole entry, looked up): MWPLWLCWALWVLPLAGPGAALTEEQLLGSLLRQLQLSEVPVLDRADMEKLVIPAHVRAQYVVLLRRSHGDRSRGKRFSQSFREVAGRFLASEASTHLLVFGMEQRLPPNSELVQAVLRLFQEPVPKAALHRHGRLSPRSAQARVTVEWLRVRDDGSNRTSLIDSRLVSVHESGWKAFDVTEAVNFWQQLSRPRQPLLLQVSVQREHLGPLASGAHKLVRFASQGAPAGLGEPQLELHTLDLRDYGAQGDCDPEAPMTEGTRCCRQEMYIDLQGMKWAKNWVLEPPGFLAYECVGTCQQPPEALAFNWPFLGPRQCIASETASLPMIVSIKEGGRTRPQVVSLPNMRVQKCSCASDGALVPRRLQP
In test [14] the target is Calmodulin-1 (Homo sapiens) (UniProt P0DP23). The test can be described thus: small molecules binding calmodulin-1 with EGTA – biochemical, small-molecule microarray, Cy5-labelled CALM1, profiling panel (AID 1111).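 Note: labelled calmodulin applied in Tris saline Tween buffer holding calcium plus EGTA and DTT.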 The settings on record: Cy5-CALM1 binding fluorescence, higher = more signal.
Test [15] has the same target. The test can be described thus: small molecules binding Ca-loaded calmodulin-1 – biochemical, small-molecule microarray, Cy5-labelled CALM1, plus calcium, artefact control for SMM control-protein annotation, profiling panel (AID 1112).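 Note: score merges spot fluorescence with signal to noise from triplicate slides.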 As to conditions: Cy5-CALM1 binding fluorescence, higher = more signal.
Test [16] in a line: probe aWnt5a binding to arrayed compounds – biochemical, biotinylated probe, 635/667 nm fluorescence, primary screen (AID 1113).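 Note: score merges 667 nm fluorescence intensity with signal-to-noise per printed feature.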 The settings on record: small-molecule microarray, higher = more signal.
The nature of test [17]: probe aShh binding to arrayed compounds – biochemical, biotinylated probe, 635/667 nm fluorescence, primary screen (AID 1114).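 Note: probe is biotin-labelled aShh protein from a stem cell growth factor screen; measures binding of labelled protein to compounds printed on the slide; score merges feature fluorescence at 667 nm with signal-to-noise.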 As to conditions: small-molecule microarray, higher = more signal.
The nature of test [18]: probe aNog binding to arrayed compounds – biochemical, biotinylated probe, 635/667 nm fluorescence, primary screen (AID 1115).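 Note: probe is biotinylated aNog protein used at 0.15 µg/mL for 1 h at 4 C; z-score combines 667 nm fluorescence of each spot with its signal to noise.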 As to conditions: small-molecule microarray, higher = more signal.
In test [19] the target is Torsin-1A-interacting protein 1 (Homo sapiens) (UniProt Q5JTV8). In words: compound microarray binding of lysate hLAP1 – cell lysate, small-molecule microarray, COS7 lysate, 635/667 nm fluorescence, primary screen (AID 1116). The settings on record: 635 nm fluorescence, higher = more signal.
Torsin-1A-interacting protein 1 (Homo sapiens), sequence (Q5JTV8 whole entry, looked up): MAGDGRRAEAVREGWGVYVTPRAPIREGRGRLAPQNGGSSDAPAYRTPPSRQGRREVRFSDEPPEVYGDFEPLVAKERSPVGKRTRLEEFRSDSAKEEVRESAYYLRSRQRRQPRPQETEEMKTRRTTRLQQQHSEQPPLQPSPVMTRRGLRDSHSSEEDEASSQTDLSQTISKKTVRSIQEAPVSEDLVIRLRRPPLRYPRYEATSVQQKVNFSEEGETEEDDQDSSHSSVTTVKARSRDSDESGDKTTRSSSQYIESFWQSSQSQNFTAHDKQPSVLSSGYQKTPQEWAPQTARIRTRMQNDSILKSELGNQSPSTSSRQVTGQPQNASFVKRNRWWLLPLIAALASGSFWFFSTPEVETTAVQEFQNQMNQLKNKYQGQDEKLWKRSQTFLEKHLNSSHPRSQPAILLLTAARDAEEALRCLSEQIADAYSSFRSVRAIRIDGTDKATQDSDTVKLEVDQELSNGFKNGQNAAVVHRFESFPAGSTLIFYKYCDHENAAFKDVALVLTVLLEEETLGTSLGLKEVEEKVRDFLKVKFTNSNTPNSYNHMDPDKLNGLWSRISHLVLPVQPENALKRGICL
Test [20] concerns the target Alpha-bungarotoxin (Bungarus multicinctus) (UniProt P60615). The test can be described thus: compounds binding labelled alpha-BTX control protein – biochemical, small-molecule microarray, Alexa647 label, 635/667 nm fluorescence, artefact control for SMM control protein annotation, profiling panel (AID 1117). As to conditions: alpha-BTX-A647 binding fluorescence, higher = more signal.

Alpha-bungarotoxin (Bungarus multicinctus), sequence (P60615 whole entry, looked up): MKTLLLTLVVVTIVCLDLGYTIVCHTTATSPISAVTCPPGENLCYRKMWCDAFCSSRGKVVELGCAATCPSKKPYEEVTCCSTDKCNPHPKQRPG
Follistatin-related protein 3 (Homo sapiens), sequence (O95633 whole entry, looked up): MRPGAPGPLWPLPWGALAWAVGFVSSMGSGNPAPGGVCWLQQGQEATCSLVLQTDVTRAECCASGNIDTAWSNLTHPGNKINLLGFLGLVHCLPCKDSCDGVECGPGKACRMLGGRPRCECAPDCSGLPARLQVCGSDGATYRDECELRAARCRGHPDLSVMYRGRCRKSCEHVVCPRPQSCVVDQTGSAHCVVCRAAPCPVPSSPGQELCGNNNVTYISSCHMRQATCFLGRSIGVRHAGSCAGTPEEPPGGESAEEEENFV
Dickkopf-related protein 1 (Homo sapiens), sequence (O94907 whole entry, looked up): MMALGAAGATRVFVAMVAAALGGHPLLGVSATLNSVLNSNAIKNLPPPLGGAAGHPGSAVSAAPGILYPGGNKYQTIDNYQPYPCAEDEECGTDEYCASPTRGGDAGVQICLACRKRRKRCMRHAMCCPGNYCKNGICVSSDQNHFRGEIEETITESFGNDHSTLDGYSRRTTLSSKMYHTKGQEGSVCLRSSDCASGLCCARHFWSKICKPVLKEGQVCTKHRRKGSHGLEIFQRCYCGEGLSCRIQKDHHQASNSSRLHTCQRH

Turning to `COC(=O)[C@@]1(Cc2ccc(OC)cc2)[C@H]2c3cc(C(=O)N4CCCC4)n(Cc4c(-c5ccccc5)noc4C)c3C[C@H]2CN1C(=O)c1ccccc1`, the composite z-score in [1] is 0.743; in [2], 1.08; in [3], 1.12; in test [5], 1.4; in test [6], 0.495; in test [7] it was 0.713. Also, the composite z-score in [8] is 1.2; in test [9], -0.414; in test [10], 0.641; in test [11], 1.41; in [13], -0.181; in test [14], 1.5. The composite z-score was determined as 0.716 in test [15]; 0.42 in [16]; 0.268 in [17]; 1.85 in test [18]; 0.764 in test [19]; 0.818 in [20]. Also, the z-score in test [4] was -3.14 (inactive); in [12], -2.21.
Take `C=CCOC(=O)[C@H]1[C@@H]2C(=O)O[C@@H](c3ccccc3)[C@@H](c3ccccc3)N2[C@@H](c2ccc(OCCOC(=O)[C@H]3C[C@H]4C(=O)N[C@@H](CC(C)C)C(=O)N4[C@H]3c3cccc(OCCO)c3)cc2)[C@]12C(=O)Nc1ccc(I)cc12`: the composite z-score in test [1] is 1.36; in test [2], -0.122; in [3], 0.18; in [5], 1.33; in test [6], 1.31; in test [7], 1.21. Further, the composite z-score in test [8] came out at 0.919; in [9], 0.963; in test [10], 0.535; in test [11], 1.31; in test [13] it was 1.08; in test [14], 0.621. For the same molecule, the composite z-score was 0.0537 in [15]; -0.168 in [16]; -0.0769 in test [17]; -0.141 in test [18]; -0.302 in test [19]; 0.473 in test [20]. Further, the results for the z-score in [4] and in [12] were 0.642 (inactive) and -1.51, respectively.
In the case of `O=C1OCC=C[C@H]2OC34C=CCN(Cc5ccccc5)C(=O)[C@H]3N(CCCCCCO)C(=O)[C@@H]4[C@@H]12` (stereo not given in full), the composite z-score in test [1] was 1.82; in test [2] it was -0.305; in [3], 0.777; in test [5] it was -0.735; in test [6], -0.868; in test [7] it was -0.825. In addition, the composite z-score is -0.608 in [8]; -1.03 in test [9]; 0.652 in [10]; -1.08 in [11]; -1.19 in test [13]; -0.274 in test [14]. In addition, the composite z-score in test [15] was 0.466; in [16], -0.161; in test [17], -0.0396; in test [18] it was -0.302; in [19], 2.46; in [20], -0.367. Further, the z-score is 0.148 (inactive) in test [4] and 0.141 in test [12].
For `[N-]=[N+]=NCc1ccccc1C[C@@]1(C(=O)N2CCCCC2)N=C(c2ccc(OCCCO)cc2)O[C@@H]1c1ccccc1`, the composite z-score in [1] is 0.884; in test [2], 0.542; in test [3], 0.751; in test [5], 0.384; in test [6], 0.0635; in test [7] it was -0.451. Moreover, the composite z-score was -0.281 in test [8]; -0.849 in test [9]; 1.05 in [10]; 0.785 in [11]; -1.01 in [13]; 1.28 in test [14]. Further, the composite z-score in test [15] is 0.958; in test [16] it was 0.0141; in test [17], -0.325; in test [18] it was 0.46; in test [19], 2.15; in test [20], 1. The values for the z-score in test [4] and in test [12] were -0.422 (inactive) and -3.35, respectively.
In the case of `COC(=O)[C@@]1(Cc2ccccc2)[C@H]2c3cc(C(=O)N(C)C)n(Cc4c(CO)[nH]cc(C)c4=O)c3C[C@H]2CN1C(=O)c1ccccc1`, the composite z-score in test [1] was 0.42; in [2] it was 0.183; in [3] it was 0.528; in test [5], 0.422; in [6] it was -0.0088; in test [7], -0.0555. In addition, the composite z-score in [8] is -0.237; in test [9], -0.296; in test [10], 1.1; in test [11], -0.0355; in [13], -0.0086; in test [14] it was 0.278. Also, the composite z-score in test [15] came out at 0.0907; in test [16], 0.108; in [17] it was 0.061; in [18], 1.05; in test [19], 0.37; in test [20], 0.218. The z-score in test [4] is 1.06 (inactive); in test [12], -0.898.
As for `O=C(CS)NCCCCCCNC(=O)[C@H]1C[C@H]2C(=O)N[C@@H](Cc3ccccc3)C(=O)N2[C@H]1c1ccc(O)cc1`, the composite z-score in [1] is 1.67; in test [2], -0.249; in test [3] it was -0.0488; in test [5], 1.39; in [6], 0.992; in test [7] it was 0.0478. For the same molecule, the composite z-score in [8] was 0.333; in test [9] it was 0.75; in [10], -0.95; in test [11] it was 1.39; in [13] it was 0.656; in [14], -0.123. Further, the composite z-score is -0.426 in [15]; -0.1 in [16]; -0.339 in [17]; -0.493 in [18]; 0.0397 in [19]; 0.329 in test [20]. Moreover, the z-score in test [4] was -0.239 (inactive); in [12] it was -0.53.
